Compound activity from PubChem BioAssay.
Rows were chosen to be rich in hits. Some 7.4% of all compounds tested hit in one or more screens of this group.
FLuc modulator: counter-screen for miR-21 project: firefly luciferase inhibitors or activators; hit rate 6.9% among 360,000; Potency, µM (doses to about 57.5 µM), for inactives: top-dose activity change, negative = inhibition, most hits filed as inhibitors; purified FLuc, Km substrates, luminescence inhibition;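 also: plate controls were vehicle for no effect and reference inhibitor for full effect; nearly all actives have a fitted effect of over 55% in size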
Target sequence (P08659 whole entry, looked up): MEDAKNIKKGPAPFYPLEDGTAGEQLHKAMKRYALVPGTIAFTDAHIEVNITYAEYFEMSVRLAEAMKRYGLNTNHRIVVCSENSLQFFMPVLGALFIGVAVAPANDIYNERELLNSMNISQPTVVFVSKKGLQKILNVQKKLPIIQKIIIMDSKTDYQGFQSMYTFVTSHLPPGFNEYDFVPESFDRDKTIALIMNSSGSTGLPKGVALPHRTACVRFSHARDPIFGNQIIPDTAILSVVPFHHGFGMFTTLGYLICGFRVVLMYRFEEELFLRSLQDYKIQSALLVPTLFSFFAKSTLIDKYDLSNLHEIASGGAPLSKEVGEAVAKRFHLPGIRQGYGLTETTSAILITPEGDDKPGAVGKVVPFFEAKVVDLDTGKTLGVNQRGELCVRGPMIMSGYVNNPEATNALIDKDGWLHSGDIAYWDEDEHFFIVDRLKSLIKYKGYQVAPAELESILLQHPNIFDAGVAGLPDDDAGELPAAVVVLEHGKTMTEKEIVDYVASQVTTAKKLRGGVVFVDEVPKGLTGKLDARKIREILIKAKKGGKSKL
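Purified P. pyralis luciferase (10nM final) with 10uM D-luciferin and 10uM ATP (Km levels) in 50mM Tris acetate pH 7.5, 10mM Mg acetate, 0.01% Tween-20, 0.05% BSA; qHTS 6-point titration, ~60 µM downward; luminescence read.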
Rab9 prom act: activates the Rab9 promoter. Huh7 Rab9 promoter-luciferase reporter, luminescence, 24 h. Potency, µM (series often up to 9.22 µM), for inactives: top-dose activation, negative = inhibition, most hits filed as activators. hit rate 2.8% among 320,000; also: % of control where 0% means no effect; nearly all actives have a fitted effect of over 60% in size
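Huh7 cells stably carrying a Rab9 promoter-luciferase reporter, 1500 cells per well in OP-MEM I with 10% FBS, treated with compound 24 hours at 37C. Luciferase activity read by luminescence after 10 minutes with Amplite reagent.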
NPC1 promoter act: NPC1 promoter activation. Huh7 NPC1 promoter luciferase reporter, 24 h. Potency, µM (highest dose often 9.22 µM), inactives show at the top dose activation, usual class: activators. hit rate 2.4% among 320,000; also: % of control where 0% means no effect; nearly all actives have a fitted effect of over 60% in size
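Stably transfected Huh7 (NPC1 promoter→luciferase), 1500 cells/well in Opti-MEM + 10% FBS, 2 h settle, then compound 24 h at 37 °C. Luminescence after 10 min with Amplite reagent.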
SMN2 splice up: increases expression of the SMN2 splice variant; HEK293 SMN2-luciferase splicing reporter, luminescence, 30-36 h; Potency, µM (top dose mostly 46.1 µM), without a hit: at the highest dose activity change, positive = activation, hits mostly activators; hit rate 2.8% among 210,000; AID 1458; also: % of control where 0% means no effect; nearly all actives have a fitted effect of over 55% in size
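HEK293 cells carry an SMN2 […]–luciferase reporter in which exon 7 inclusion puts luciferase in frame. Cells were plated 10-12 h before compound addition, then incubated 30-36 h at 37C. ONE-Glo luminescence was read; sodium butyrate at 4.5 mM final served as control.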
ELG1 genotoxic: inducers of genotoxicity in HEK293T ELG1-luciferase cells | Potency, µM (titrated, usually from 46 µM), without a hit: at the top dose activity change, positive = activation, actives largely listed as activators | hit rate 1.3% among 330,000 | HEK293T ELG1-luciferase reporter, luminescence, 16 h; also: % of control where 0% means no effect; nearly all actives have a fitted effect of over 60% in size
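HEK293T cells expressing luciferase-tagged ELG1 were exposed to compound or DMSO vehicle for 16 hr at 37 °C and 5% CO2. Luciferase activity was then measured with ONE-Glo after 30 min at room temperature.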
An asterisk follows results filed as active; u = inconclusive; x = no result shown; [ ] = another dose, or the depositor's remark. Calls follow the shape of the dose curve; as a rule, active = well fitted curve in the direction sought with a large enough effect; inconclusive = small, poorly fitted or top-dose-only effect, or another doubt; inactive = no such curve, though single readings can be large; an effect the other way counts as inactive or inconclusive. Potency is read from the fitted curve at half-maximal effect.

SMILES	FLuc modulator	Rab9 prom act	NPC1 promoter act	SMN2 splice up	ELG1 genotoxic
O=c1oc(-c2cccs2)nc2scc(-c3cccs3)c12	7.6µM*	14%	7%	11µM*	0%
Cc1ccc(OCCn2nc3ccccc3n2)c(C)c1	u	18%	12%	3%	18µM*
CCc1ccc(/C=C2/C(=O)NC(=O)N2C(C)=O)cc1	8.5µM*	28%	15%	x	12%
Cc1cccc(-n2ncc3c2CCCC3NC(=O)Cc2c(C)noc2C)c1C (stereo unspecified)	-14%	-28%	-24%	x	-3%
O=C(c1cc2cc(Br)ccc2o1)N1CCCCC1	11µM*	4µM*	2.5µM*	11µM*	u
COc1ccc(CCNC(=O)c2cc3c(=O)n(C)c4ccccc4c3s2)cc1OC	-9%	x	x	-2%	x
Oc1ccc(/C=N/Nc2ncnc3nc[nH]c23)cc1	u	9%	2%	x	-1%
Cc1cc(=O)oc2cc(NC(=O)c3ccnn3C)ccc12	u	4µM*	2.8µM*	x	16µM*
CC1CCc2nc(/C(C#N)=C/c3cccnc3)sc2C1 (stereo unspecified)	2.1µM*	1.3µM*	u	2µM*	2.3µM*
Cc1ccc(/C(N)=N/OC(=O)c2ccc(F)cc2)cc1	4.8µM*	15%	16%	u	10µM*
NC1=NCC2c3ccccc3Cc3ccccc3N12 (stereo unspecified)	x	-2%[46.1 µM]	7%[46.1 µM]	x	x
CCCCCCCCSc1nnc(-c2ccc(OC)cc2)o1	1%	1%	-2%	-15%	-1%
Cc1cc(NC(=O)NCc2ccc3c(c2)CCN3C(=O)c2ccccc2)ccc1Br	-15%	x	x	x	x
O=C1Nc2ccccc2N(O)N1c1cc(-c2cccc(Cl)c2)no1	21µM*	12%	3%	x	1%
CCN(CC)C(=O)c1cn(-c2ccccc2)nc1-c1ccc2c(c1)OCCO2	-1%	18%	-5%	-25%	-9%
O=C(NC(=S)Nc1cccc(S(=O)(=O)NC2=NCCC2)c1)c1cc(-c2ccco2)nc2ccccc12	19µM*	-27%	-24%	x	9%
COc1cc(/C=C2/C(=O)NN(c3ccc(C)c(Cl)c3)C2=O)cc([N+](=O)[O-])c1O	19µM*	6%	-4%	x	1%
CCOC(=O)c1cc(/C(C)=N/OC(=O)c2ccc(Cl)cc2)on1	0%	1%	1%	x	0%
CS(=O)(=O)c1ccc(C(=O)OCc2nnc(-c3ccc(Cl)cc3)o2)cc1[N+](=O)[O-]	-16%	4%	-5%	14%	u
COc1ccc(Nc2ncnc3ccccc23)c(OC)c1	u	-2%	-8%	-33%	6%
CCN(CC(=O)NCc1ccc(Cl)cc1)C(=O)/C=C/c1ccc(Cl)c([N+](=O)[O-])c1	9.5µM*	2%	13%	x	-6%
O=C(CSCc1ccc(Cl)cc1)Nc1ccc2c(c1)OCO2	u	-5%	1%	2%	0%
Cc1cc(=O)oc2cc(NC(=O)C(C)Oc3ccc(F)cc3)ccc12 (stereo unspecified)	1%	-2%	-1%	x	8%
COc1ccc(/C=C2\SC(=O)N(CCNC(=O)C3CSC4(C)CCC(=O)N34)C2=O)cc1 (stereo unspecified)	17µM*	17%	15%	x	1%
Cc1cccn2cc(-c3cccc(NC(=O)C(C)C)c3)nc12	11µM*	x	x	u	x
SMILES	FLuc modulator	Rab9 prom act	NPC1 promoter act	SMN2 splice up	ELG1 genotoxic
CCc1nc2cc([N+](=O)[O-])c([N+](=O)[O-])cc2[nH]1	2%	1%	2%	-1%	-2%
COc1cc(-c2cc(C(=O)Nc3cccc(S(=O)(=O)N(C)C)c3)c3ccccc3n2)cc(OC)c1OC	-1%	-7%	1%	x	-1%
CCNc1nc(-c2cc(C)n(Cc3ccco3)c2C)cs1	u	3%	1%	27%	-6%
O=C(NCc1cccs1)Nc1ccc(Cl)cc1	u	u	u	10µM*	11%
Cc1nc2sc(C(=O)OC(C)C)c(N)c2c(C)c1C	-18%	4.5µM*	-20%	28%	14%
COc1ccc(CNS(=O)(=O)c2cc(CN3C(=O)c4cccnc4C3=O)ccc2OC)cc1	0%	-3%	-1%	x	3%
O=C(Nc1ccc2oc(-c3cccc4ccccc34)nc2c1)c1ncn[nH]1	u	2.8µM*	u	u	u
Cc1nc2c(ccc3nc(NC(=O)c4ccc5c(c4)OCCO5)sc32)s1	0.21µM*	0.71µM*	0.32µM*	u	u
CSCCC(NC(=O)c1ccccc1)C(=O)N1CCN(C(C)=O)CC1 (stereo unspecified)	-2%	0%	-1%	x	-1%
COc1ccccc1NS(=O)(=O)c1cccc(NS(=O)(=O)c2ccc(Cl)c(C(=O)O)c2)c1	x	x	x	x	1%
CN(Cc1ccccc1)c1ncnc2c1cnn2-c1ccccc1	6µM*	2.8µM*	2.5µM*	5.6µM*	18µM*
Cc1ccsc1C(=O)OCC(=O)Nc1sccc1C(N)=O	5.4µM*	u	u	22%	7%
COc1ccc(C)cc1NC(=O)CSc1nnc(-c2cc(C)[nH]n2)n1N	-1%	-3%	14%	x	1%
CN(C)/C=C/c1onc(-c2ccccc2Cl)c1C#N	24µM*	u	u	24%	u
O=Cc1ccc(OCC(=O)N2CCOCC2)cc1	-3%	1%	-3%	x	1%
O=C(COc1ccc(Cl)cc1Cl)NC(=O)N1CCOCC1	21µM*	-5%	-5%	20%	5%
C#CCOCCOCCOCCNc1nc(N2CCN(C(=O)[C@H](CCCCN)n3cc([C@@H](N)CO)nn3)CC2)nc(N2CCN(C(=O)[C@H](CCCCN)n3cc([C@@H](N)CC(C)C)nn3)CC2)n1	x	x	x	x	2%
Cc1nn(C)c(C)c1N=Cc1c(O)ccc2ccccc12	13µM*	15%	0%	10%	-1%
CCOC(=O)C1CCCN(C(=O)CN2C(=O)/C(=C/c3ccc(OC)cc3)Oc3ccccc32)C1 (stereo unspecified)	15µM*	-1%	0%	-50%	-15%
COC(=O)c1c(NC(=O)Cc2cccs2)sc2c1CCC(C)C2 (stereo unspecified)	17µM*	u	21%	-1%	9%
C=CCC(O)(CC=C)CNC(=O)c1ccc(OC)c(OC2CCN(C(C)=O)CC2)c1	0%	4%	0%	x	-5%
Cc1cc(/C=N/n2c(COc3ccccc3C)nc3ccccc3c2=O)c(O)c([N+](=O)[O-])c1	24µM*	1%	5%	-97%	12%
CC(C)c1ccc(NC(=O)N(CCc2nc3ccccc3[nH]2)C2CCCC2)cc1	7.6µM*	4%	7%	-3%	2%
CCC(CC)C(=O)Nc1nc2c(s1)CC(C)CC2 (stereo unspecified)	-21%	x	x	x	x
COC(=O)Cc1ccc2sc(-c3ccccc3)nc2c1	0.67µM*	2.5µM*	1.6µM*	1.6µM*	2.6µM*
SMILES	FLuc modulator	Rab9 prom act	NPC1 promoter act	SMN2 splice up	ELG1 genotoxic
COC(=O)c1ccc(COc2cc([N+](=O)[O-])cc3cccnc23)o1	21µM*	-1%	0%	x	-2%
COCCN(C(=O)C1CCN(C(=O)c2ccccc2C)CC1)c1c(N)n(CC(C)C)c(=O)[nH]c1=O	0%	-2%	0%	x	2%
O=C(CSc1nnc(-c2ccncc2)n1-c1ccccc1)NC1CC1	1%	2%	-2%	x	2%
CCOc1ccc2nc(SCC)[nH]c2c1	19µM*	u	u	4%	16%
COc1ccccc1CN(C)S(=O)(=O)c1cccs1	-10%	1%	-4%	x	4%
COc1cc2c(cc1NC(=O)Nc1ccc(F)cc1)oc1ccccc12	-1%	-3%	12%	6%	3%
O=C1ON=C(c2ccccc2)/C1=C/c1ccc(OS(=O)(=O)c2ccccc2)cc1	-19%	-1%	1%	-17%	2%
